Reference: PubChem BioAssay AID1985 (Southern Research Specialized Biocontainment Screening …, 2009)
About 1,000 (43%) of roughly 2,300 compounds were called active. How the calls were made is not given here. So high a share suggests a set chosen from earlier hits. The list shows a part of the results. Entries with a potency or affinity are not part of this list.

Assay: PhoP regulon inhibitor project modified counter assay, GFP fluorescence readout, dose response (AID 1985)
Conditions: S. Typhi, 4 h; series mostly up to 150 µM; inhibition: at the top concentration

Compound	inhibition
CCOc1cc(S(=O)(=O)N2CCN(CC)CC2)ccc1Cl	-5.49% (inactive)
Cc1cc(C)n2nc(SCn3nnc4ccccc4c3=O)nc2n1	11.8% (inactive)
Cc1ccc2cc(CN(Cc3ccc(F)cc3)Cc3nnnn3C3CCCC3)c(=O)[nH]c2c1	-28% (inactive)
CCCCCCCCC1=NCCc2c1[nH]c1ccccc21	-11% (inactive)
CN(C)CCSc1nnc2[nH]c3ccccc3c2n1	-3.67% (inactive)
CCCCCCNC1=NCCS1	31.9% (inactive)
COc1ccc(-n2ncc3c(NCc4ccccn4)ncnc32)cc1	-9.74% (inactive)
CC1=C([N+](=O)[O-])C(c2cccc(Br)c2)C2=C(N1)c1ccccc1C2=O (stereo not given)	20.7% (inactive)
O=C(O)C1Cc2ccccc2CN1S(=O)(=O)c1ccc2ccccc2c1 (stereo not given)	-7.48% (inactive)
CC(=O)c1c(C)[nH]c(C(=O)CSc2nnc(-c3ccc(Cl)cc3)n2CC2CCCO2)c1C (stereo not given)	0.08% (inactive)
O=C(CSc1nc2ncc(Cl)cc2[nH]1)NCC(=O)Nc1ccc(F)c(F)c1F	4.94% (inactive)
CC1(C)CC(N2CCN(c3ccccc3)CC2)=CC(=[N+]2CCCC2)C1	8.5% (inactive)
CCCCCCC(=O)N(O)C1CC(=O)N(Cc2ccccc2)C1=O (stereo not given)	6.46% (inactive)
Cc1ccc(OCC(O)Cn2c(N)nc3c2c(=O)n(C)c(=O)n3C)cc1 (stereo not given)	-6.08% (inactive)
C=CCn1c(C)c(C(C)=O)c(N2CCCC2)nc1=S	15.9% (inactive)
CCOC(=O)C1=C(C(C)=O)C(c2cccnc2)C(C#N)=C(N)O1 (stereo not given)	3.6% (inactive)
COc1ccc(CN2CCSCC2)cc1C	17.3% (inactive)
Cc1ccc(NC(=O)CN(C)C(=O)Cn2ccsc2=N)cc1	9.59% (inactive)
CC(C)NC(=O)c1cc(-c2ccc(Br)cc2)on1	2.62% (inactive)
Cc1ccccc1-c1ncc(CN2CCN(C3CCCC3)C(CCO)C2)cn1 (stereo not given)	9.03% (inactive)
Nc1nc2n(n1)C(c1ccco1)CC(c1ccc(Cl)c(Cl)c1)N2 (stereo not given)	-11.5% (inactive)
CC(=O)Nc1cc(-c2ccc(Cl)cc2)[nH]n1	-11.4% (inactive)

Compound	inhibition
CCN(CC)CCNC(=O)c1cccc(NC(=O)C(=O)c2cc(Br)ccc2NC(C)=O)c1	15% (inactive)
COc1ccc(NS(=O)(=O)c2cccc(NC(=O)c3ccccn3)c2)cc1	1.48% (inactive)
O=C(NC(=C(Cl)Cl)S(=O)(=O)c1ccc(Cl)cc1)c1ccccc1	-3.98% (inactive)
CCCCCCCCCCCCC/C=C/[C@@H](O)[C@@H](N)CO	21.2% (inactive)
COc1ccc(OC)c(S(=O)(=O)N2CCC(C(=O)NCCc3ccc(OC)c(OC)c3)CC2)c1	-3.61% (inactive)
Cc1nnc(SCc2cnc(-c3ccc(C(C)C)cc3)s2)n1C	34.8% (inactive)
O=C(C[n+]1cc(-c2ccccc2)n2c1CCC2)c1cccs1	18.7% (inactive)
Cc1ccc(-n2c(Cc3noc4ccccc34)n[nH]c2=S)cc1	2.98% (inactive)
CCc1nnc(NS(=O)(=O)c2ccc(NC(=S)NC(=O)/C=C/c3ccc([N+](=O)[O-])cc3)cc2)s1	-7.82% (inactive)
CCN(CC)CCCNC(=O)c1c(O)c2c([nH]c1=O)CCCC2	6.8% (inactive)
CCSc1nc(C)cc(C)c1S(=O)(=O)c1ccccc1C	-0.26% (inactive)
O=c1ccn(CCc2c[nH]c3ccccc23)c2c1CCCC2	-12.7% (inactive)
Nc1cccc2c(=O)c3ccccc3[nH]c12	16.4% (inactive)
Cc1[nH]c2ccccc2c1/C=C/c1nc2ccccc2c(=O)[nH]1	15.8% (inactive)
Cc1ccc2[nH]c(C(=O)O)c(NC(=O)CN3CCN(c4cccc(C)c4C)CC3)c2c1	36.2% (inactive)
CC1CCC[C@H](O)CCCCCc2cc(O)cc(O)c2C(=O)O1 (stereo not given in full)	-28.5% (inactive)
O=C(O)c1ccc(S(=O)(=O)NC2CC2)cc1	25% (inactive)
c1cc2c(cc1C1CCCCC1)c1c3n2CCN=C3CCC1	-16.8% (inactive)
CC1(C)CC(=O)C(C=NCC2CCN(C(=O)Cc3ccccc3)CC2)=C(O)C1	6.03% (inactive)
O=C(CSc1ncc(-c2ccc(F)cc2)[nH]1)NCc1ccco1	-32.3% (inactive)
CC(C)(C)c1nc(SCC(=O)NCc2ccco2)c2ccccc2n1	-7.41% (inactive)
O=C(CSc1nc2c(c(=O)n1-c1ccc(F)cc1)SCC2)NCc1ccco1	-0.95% (inactive)

Compound	inhibition
c1ccc(CN2CCN(c3nc(NCc4ccco4)c4ccccc4n3)CC2)cc1	20.6% (inactive)
COc1ccccc1Nc1nc(NCc2ccco2)c2ccccc2n1	21.9% (inactive)
CC1CCCN(C(=O)Cn2c(=O)oc3cc(S(=O)(=O)N4CCCCC4)ccc32)C1 (stereo not given)	-3.65% (inactive)
COc1ccc(CSCCN)cc1Cl	5.75% (inactive)
CCCOc1ccc(C2=CSC3=NCCN23)cc1Cl	10.9% (inactive)
c1ccn(-c2ccc(-c3ccn[nH]3)cc2)c1	2.06% (inactive)
O=C(NCc1ccco1)c1ccc2c(c1)N(Cc1ccccc1)CCS2	-17.1% (inactive)
O=C1N/C(=C/c2ccc(N3CCOCC3)cc2)C(=O)N1Cc1ccc(F)cc1	-4.52% (inactive)
CCOC(=O)c1c(CSC(=N)N)n(C)c2cc(Br)c(OC(C)=O)cc12	-19% (inactive)
CCOC(=O)Cc1[nH]nc2c1C(c1ccoc1)C(C#N)=C(N)O2 (stereo not given)	24.6% (inactive)
NC1=NC[C@H](Cc2ccc(O)cc2)N1CCc1cccc2ccccc12	-33.5% (inactive)
COc1cc2c(cc1OC)CN(C(=O)CCCN1C(=O)c3ccccc3C1=O)CC2	11% (inactive)
COc1ccc(C(=O)Oc2cc(C(=S)N3CCOCC3)ccc2OC)cc1	-4.19% (inactive)
Cc1cc(C)c[n+](CC(=O)c2ccc(NC(=O)c3ccccc3)cc2)c1	15% (inactive)
CC(C)(C)n1nc2c(c1NC(=O)c1ccccc1)CS(=O)(=O)C2	-6.62% (inactive)
Cc1ccc(C)c(OCC(=O)Nc2cccc(C(=O)O)c2)c1C	26.7% (inactive)
Cc1c(-c2ccccc2)[n+](=O)c2c(n1[O-])CCCC2	7.37% (inactive)
Cn1c(CCN2CCN(c3ccccn3)CC2)nc2cc(NC(=O)COc3ccccc3)ccc21	16.1% (inactive)
O=c1c2ccccc2nc2n1CCc1c-2[nH]c2ccccc12	-12.2% (inactive)
COc1cc(/C=C(/C#N)C(=O)Nc2ccccc2)c(Br)cc1OCc1ccc(C(=O)O)cc1	-2.34% (inactive)
CCC(=O)N1CCc2cc(S(=O)(=O)NCCCN3CCN(Cc4ccccc4)CC3)ccc21	-4.18% (inactive)
CCNC(=S)Nc1cc(-c2ccc(Cl)cc2)[nH]n1	-1.85% (inactive)

Compound	inhibition
CCn1nnnc1SCC(=O)c1cc(Cl)ccc1OC	4.28% (inactive)
CC1CCC(C(C)C)C(OC(=O)C[n+]2cc(-c3ccc(Cl)cc3)n3c2CCC3)C1 (stereo not given)	35.1% (inactive)
CC1CCC(C(C)C)C(OC(=O)Cn2c(-c3ccc(Br)cc3)[n+](C)c3ccccc32)C1 (stereo not given)	-18.7% (inactive)
COc1ccc(OC)c(C(=O)c2ccc(C(=O)O)cc2)c1	13.8% (inactive)
Cc1ccc(NC2=C(Cl)C(=O)OC2OC(=O)c2ccco2)c(C)c1 (stereo not given)	1.58% (inactive)
COC(=O)c1ccc(OC(=O)c2cccnc2)cc1	14% (inactive)
COC(=O)c1cn(C(=O)c2ccco2)c2ccccc12	-16% (inactive)
COc1ccc(N(C(=O)c2cccnc2)S(=O)(=O)c2cccc([N+](=O)[O-])c2)cc1	-6.79% (inactive)
CCN(C1CCCCC1)S(=O)(=O)c1ccc(OC)c(C)c1	10.8% (inactive)
CSC1=NC2(C)CCCCC2C12C=CC(=O)C=C2 (stereo not given)	-12.5% (inactive)
COc1ccc(C(=O)CSc2nnc(-c3cnccn3)n2Cc2ccco2)cc1	-8.62% (inactive)
Cc1cc(NC(=O)CSc2nnc(-c3cccnc3)n2N)no1	16.5% (inactive)
Cc1cc(C)c(CSc2ncnc3nc[nH]c23)c(C)c1	-13.6% (inactive)
N#CC(C(=O)C12CC3CC(CC(C3)C1)C2)c1nc2ccccc2[nH]1 (stereo not given)	-23.9% (inactive)
Cn1cnc2cc(NC(=O)c3cccs3)ccc21	25.2% (inactive)
Cc1nc2ccc(NC(=O)c3cccc(C(F)(F)F)c3)cc2o1	-0.54% (inactive)
O=C(Nc1ccc2c(c1)nc1n2CCN(Cc2ccccc2)C1)c1cccs1	-10.1% (inactive)
CC(=O)c1ccc(NC(=S)NC(NC(=O)c2ccco2)C(Cl)(Cl)Cl)cc1 (stereo not given)	26.9% (inactive)
c1ccc(N2CCN(c3nc4ccccc4[nH]3)CC2)nc1	23.3% [at 75 µM] (inactive)
Cc1nn(-c2nc3ccccc3[nH]2)c(N)c1-c1ccccc1	5.82% (inactive)
COc1ccc(NC(=O)Cn2c(=O)oc3cc(S(=O)(=O)N4CCCC4)ccc32)c(OC)c1	-6.13% (inactive)
COc1cc(CNC(=O)CCC(=O)N2C[C@H]3C[C@H](C2)c2cccc(=O)n2C3)cc(OC)c1OC	-15.7% (inactive)

Compound	inhibition
Cc1ccc(/C=N/NC(=O)CSc2nc3ccccc3n2C)s1	7.39% (inactive)
CC(C)c1ccc(NC(=O)CSc2nnc(-c3ccccn3)n2C)cc1	1.9% (inactive)
COc1ccccc1C(=O)NNC1=C(C(=O)C(F)(F)F)CCC1	22% (inactive)
COc1nc(N(C#N)CC(N)=O)nc(N2CCCC2)n1	-14.6% (inactive)
CC1CCN(CC(CS(=O)(=O)c2ccc([N+](=O)[O-])cc2)N2CCC(C)CC2)CC1 (stereo not given)	-27.2% (inactive)
O=c1c2cnn(-c3ccccc3)c2ncn1CCc1ccccc1	16.9% (inactive)
COc1cccc(-c2nc(CS(=O)CC(=O)NCCCOC(C)C)c(C)o2)c1 (stereo not given)	-17.2% (inactive)
Cc1ccsc1/C=N/NC(=O)c1ccncc1	3.21% (inactive)
O=C(N/N=C/c1ccc(N2CCCC2)c([N+](=O)[O-])c1)c1cccnc1	19.8% (inactive)
Cc1cc(C)n(-c2nc3ccccc3nc2N2CCN(C(=O)c3ccc(F)cc3)CC2)n1	-26.8% (inactive)
CSc1nnc(-c2cccc(NC(=S)NN)c2)o1	-45.2% (inactive)
Cc1cccc(-n2ccnc2CN2CCN(C3CCCC3)C(CCO)C2)c1 (stereo not given)	5.03% (inactive)
O=C(c1ccccc1F)N1C(=O)c2cccc3cccc1c23	1.1% (inactive)
C[N+](C)(CCCCCC[N+](C)(C)CCCN1C(=O)c2cccc3cccc(c23)C1=O)CCCN1C(=O)c2cccc3cccc(c23)C1=O	15.2% (inactive)
Cc1ccc(/C=N/n2c(C)nc3ccccc3c2=O)s1	-5.95% (inactive)
Cc1ccc(-c2[nH]ncc2/C=N/n2c(C)nc3ccccc3c2=O)cc1	24.4% (inactive)
CCc1ccccc1NC(=O)c1onc(C)c1Cl	-34.5% (inactive)
Cc1onc(-c2ccccc2Cl)c1C(=O)NNC(=O)C1CCN(Cc2ccccc2)CC1	-13.4% (inactive)
CCCN(CCC)CCNC(=O)C1CCN(Cc2nc(-c3ccc(Cl)cc3)oc2C)CC1	29.4% (inactive)
O=C(/C=C/c1ccccc1)OCc1cnc(Cl)s1	-4.85% (inactive)
O=C(/C=C/c1ccccc1)NC(=S)N1CCSCC1	-10.6% (inactive)
COC(=O)c1cc2nc(-c3ccccc3)cc(C)n2n1	14.7% (inactive)
